# Test results as given in publication PMC5101189.
# What was measured:
# Experiment in all cases: cross-linking mass spectrometry
# Settings in all cases: BS3, purified complex
# SPC24 = SPC24 (UniProt Q8NBT2)
# NSL1 = NSL1 (UniProt Q96IY1)
# DSN1 = DSN1 (UniProt Q9H410)
# ZWINT = ZWINT (UniProt O95229)
# MIS12 = MIS12 (UniProt Q9H081)
# PMF1 = PMF1 (UniProt Q6P1K2)
# SPC25 = SPC25 (UniProt Q9HBM1)
# Sequence of NDC80, O14777 (O14777 whole entry): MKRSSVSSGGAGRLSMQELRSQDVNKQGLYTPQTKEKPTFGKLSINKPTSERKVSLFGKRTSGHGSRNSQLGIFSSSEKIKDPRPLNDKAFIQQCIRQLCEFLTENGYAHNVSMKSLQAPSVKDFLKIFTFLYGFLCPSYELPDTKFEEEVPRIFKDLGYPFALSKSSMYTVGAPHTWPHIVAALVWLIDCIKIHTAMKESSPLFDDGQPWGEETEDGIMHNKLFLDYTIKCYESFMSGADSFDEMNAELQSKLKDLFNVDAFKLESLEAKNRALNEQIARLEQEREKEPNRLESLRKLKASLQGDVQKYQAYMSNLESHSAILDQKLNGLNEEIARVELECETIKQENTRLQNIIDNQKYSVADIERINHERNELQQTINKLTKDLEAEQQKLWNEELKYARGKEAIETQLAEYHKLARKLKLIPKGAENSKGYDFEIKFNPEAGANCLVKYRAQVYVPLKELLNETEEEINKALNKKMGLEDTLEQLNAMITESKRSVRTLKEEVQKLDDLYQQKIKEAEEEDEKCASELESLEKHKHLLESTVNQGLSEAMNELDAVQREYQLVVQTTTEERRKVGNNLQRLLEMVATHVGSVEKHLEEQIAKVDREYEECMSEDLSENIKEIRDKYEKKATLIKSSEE
# Sequence of CENPC, Q03188 (Q03188 whole entry): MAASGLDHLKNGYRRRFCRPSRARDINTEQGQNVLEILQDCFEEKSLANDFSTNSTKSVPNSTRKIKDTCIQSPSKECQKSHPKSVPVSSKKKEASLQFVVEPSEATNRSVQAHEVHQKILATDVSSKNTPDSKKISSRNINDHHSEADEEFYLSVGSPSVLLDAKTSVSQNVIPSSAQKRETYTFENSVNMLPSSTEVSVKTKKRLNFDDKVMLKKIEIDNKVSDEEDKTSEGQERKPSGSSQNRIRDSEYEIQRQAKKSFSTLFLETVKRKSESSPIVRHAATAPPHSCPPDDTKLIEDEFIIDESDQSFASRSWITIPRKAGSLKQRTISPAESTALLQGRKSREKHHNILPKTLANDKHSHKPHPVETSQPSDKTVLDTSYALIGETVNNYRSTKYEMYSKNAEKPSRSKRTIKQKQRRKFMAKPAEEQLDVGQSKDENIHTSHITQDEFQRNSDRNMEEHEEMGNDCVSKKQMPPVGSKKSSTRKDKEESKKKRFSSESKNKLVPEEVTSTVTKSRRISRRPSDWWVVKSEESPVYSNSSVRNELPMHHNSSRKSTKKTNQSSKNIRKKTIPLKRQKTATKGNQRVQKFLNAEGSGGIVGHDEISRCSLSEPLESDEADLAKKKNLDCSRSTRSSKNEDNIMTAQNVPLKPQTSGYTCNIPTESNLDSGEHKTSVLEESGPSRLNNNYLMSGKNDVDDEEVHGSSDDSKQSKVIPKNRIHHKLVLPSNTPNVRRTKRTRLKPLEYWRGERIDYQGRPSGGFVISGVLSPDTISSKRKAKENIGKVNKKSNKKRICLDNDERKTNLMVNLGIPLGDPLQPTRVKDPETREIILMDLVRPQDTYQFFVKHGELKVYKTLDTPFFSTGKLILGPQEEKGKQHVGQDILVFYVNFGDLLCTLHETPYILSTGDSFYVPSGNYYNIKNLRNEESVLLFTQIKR
# Sequence of SPC24 (Q8NBT2 whole entry): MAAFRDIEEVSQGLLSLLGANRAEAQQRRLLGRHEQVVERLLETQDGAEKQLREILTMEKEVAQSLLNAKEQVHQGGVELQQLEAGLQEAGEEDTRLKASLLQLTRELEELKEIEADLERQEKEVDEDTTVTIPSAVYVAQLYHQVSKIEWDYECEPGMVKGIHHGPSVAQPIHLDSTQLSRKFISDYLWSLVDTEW
# Sequence of NSL1 (Q96IY1 whole entry): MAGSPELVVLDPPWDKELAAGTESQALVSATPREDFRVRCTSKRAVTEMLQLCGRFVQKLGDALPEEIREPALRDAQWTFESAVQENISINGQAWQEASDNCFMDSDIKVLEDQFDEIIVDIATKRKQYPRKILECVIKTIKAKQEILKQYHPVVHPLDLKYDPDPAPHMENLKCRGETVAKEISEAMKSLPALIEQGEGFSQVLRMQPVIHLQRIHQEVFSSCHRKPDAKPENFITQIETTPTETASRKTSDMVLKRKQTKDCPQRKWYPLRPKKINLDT
# Sequence of ZWINT, O95229 (O95229 whole entry): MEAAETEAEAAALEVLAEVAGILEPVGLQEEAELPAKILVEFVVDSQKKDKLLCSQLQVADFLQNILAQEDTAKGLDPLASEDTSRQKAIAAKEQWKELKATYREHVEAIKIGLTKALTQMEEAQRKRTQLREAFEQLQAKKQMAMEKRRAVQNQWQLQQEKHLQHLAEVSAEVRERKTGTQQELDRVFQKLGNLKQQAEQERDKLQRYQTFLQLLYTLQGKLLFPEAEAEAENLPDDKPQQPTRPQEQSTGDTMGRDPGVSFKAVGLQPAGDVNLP
# Sequence of ZWINT (O95229 whole entry): as above
# Sequence of KNL1, Q8NG31 (Q8NG31 whole entry): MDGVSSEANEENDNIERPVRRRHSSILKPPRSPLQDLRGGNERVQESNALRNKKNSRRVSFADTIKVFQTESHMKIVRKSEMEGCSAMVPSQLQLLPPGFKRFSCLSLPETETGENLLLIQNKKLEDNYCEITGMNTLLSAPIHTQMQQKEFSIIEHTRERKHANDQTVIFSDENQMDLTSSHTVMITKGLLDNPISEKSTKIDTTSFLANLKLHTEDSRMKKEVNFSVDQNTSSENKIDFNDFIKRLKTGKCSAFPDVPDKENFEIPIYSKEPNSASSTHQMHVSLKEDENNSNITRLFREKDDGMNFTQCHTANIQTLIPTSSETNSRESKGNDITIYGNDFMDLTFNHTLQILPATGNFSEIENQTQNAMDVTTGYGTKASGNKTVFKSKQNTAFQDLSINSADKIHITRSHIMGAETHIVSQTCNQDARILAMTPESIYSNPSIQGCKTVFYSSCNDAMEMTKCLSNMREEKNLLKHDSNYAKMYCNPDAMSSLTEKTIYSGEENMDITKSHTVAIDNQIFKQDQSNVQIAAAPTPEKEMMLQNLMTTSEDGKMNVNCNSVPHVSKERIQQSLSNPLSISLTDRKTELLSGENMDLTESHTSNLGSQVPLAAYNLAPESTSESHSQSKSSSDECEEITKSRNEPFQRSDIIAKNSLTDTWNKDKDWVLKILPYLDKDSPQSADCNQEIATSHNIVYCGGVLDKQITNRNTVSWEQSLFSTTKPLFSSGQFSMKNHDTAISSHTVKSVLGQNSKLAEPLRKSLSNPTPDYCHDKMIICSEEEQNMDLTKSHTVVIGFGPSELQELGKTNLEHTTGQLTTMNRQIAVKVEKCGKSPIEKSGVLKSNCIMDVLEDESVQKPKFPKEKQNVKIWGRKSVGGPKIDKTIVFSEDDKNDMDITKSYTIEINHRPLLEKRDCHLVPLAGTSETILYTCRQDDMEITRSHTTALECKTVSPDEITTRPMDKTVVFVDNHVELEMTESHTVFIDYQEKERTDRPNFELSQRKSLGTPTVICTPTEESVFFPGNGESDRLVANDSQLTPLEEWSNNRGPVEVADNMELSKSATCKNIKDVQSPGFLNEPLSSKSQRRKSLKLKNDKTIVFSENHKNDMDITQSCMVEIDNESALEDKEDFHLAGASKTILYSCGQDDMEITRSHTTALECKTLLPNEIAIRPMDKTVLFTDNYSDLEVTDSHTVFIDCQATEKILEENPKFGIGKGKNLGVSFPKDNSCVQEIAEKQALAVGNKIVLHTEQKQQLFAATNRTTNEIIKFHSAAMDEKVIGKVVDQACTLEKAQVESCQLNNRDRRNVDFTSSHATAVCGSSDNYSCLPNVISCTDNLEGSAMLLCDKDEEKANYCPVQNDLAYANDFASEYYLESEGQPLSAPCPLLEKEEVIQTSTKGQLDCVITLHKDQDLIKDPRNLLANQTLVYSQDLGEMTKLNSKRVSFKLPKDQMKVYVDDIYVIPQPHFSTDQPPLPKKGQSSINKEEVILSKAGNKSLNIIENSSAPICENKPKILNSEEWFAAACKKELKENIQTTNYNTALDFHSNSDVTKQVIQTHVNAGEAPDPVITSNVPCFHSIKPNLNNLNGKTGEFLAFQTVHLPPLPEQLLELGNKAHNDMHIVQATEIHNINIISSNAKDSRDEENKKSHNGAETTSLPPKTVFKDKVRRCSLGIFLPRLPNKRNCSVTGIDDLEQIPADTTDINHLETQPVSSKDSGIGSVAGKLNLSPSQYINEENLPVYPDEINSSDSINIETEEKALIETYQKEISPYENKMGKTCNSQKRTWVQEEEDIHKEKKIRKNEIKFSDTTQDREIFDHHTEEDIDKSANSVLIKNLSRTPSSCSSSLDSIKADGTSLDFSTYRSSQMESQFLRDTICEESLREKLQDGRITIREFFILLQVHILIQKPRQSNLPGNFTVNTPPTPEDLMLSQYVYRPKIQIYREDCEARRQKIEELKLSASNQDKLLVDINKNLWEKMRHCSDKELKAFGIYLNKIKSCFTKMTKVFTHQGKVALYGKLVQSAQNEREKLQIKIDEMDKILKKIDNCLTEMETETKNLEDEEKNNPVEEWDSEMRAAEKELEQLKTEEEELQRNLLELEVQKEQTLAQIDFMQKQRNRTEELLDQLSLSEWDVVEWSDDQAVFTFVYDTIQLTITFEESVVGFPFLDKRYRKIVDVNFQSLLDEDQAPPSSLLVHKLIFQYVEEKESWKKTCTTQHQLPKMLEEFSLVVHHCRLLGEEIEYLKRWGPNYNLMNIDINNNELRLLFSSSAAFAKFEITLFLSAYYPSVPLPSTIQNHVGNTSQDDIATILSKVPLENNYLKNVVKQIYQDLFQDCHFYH
# Sequence of PMF1, Q6P1K2 (Q6P1K2 whole entry): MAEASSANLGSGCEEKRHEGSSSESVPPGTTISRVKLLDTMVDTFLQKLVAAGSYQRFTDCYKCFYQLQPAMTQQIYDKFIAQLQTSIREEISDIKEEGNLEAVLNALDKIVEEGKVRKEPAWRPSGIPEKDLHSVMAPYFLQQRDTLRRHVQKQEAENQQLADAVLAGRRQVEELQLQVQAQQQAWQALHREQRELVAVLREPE
# Sequence of PMF1 (Q6P1K2 whole entry): as above
# Sequence of NSL1, Q96IY1 (Q96IY1 whole entry): as the sequence (Q96IY1 whole entry) above
substance,measurement,setting,value
"PMF1, Q6P1K2",cross-linked residues,SPC24,K79 - K98
"KNL1, Q8NG31",cross-linked residues,NSL1,K2247 - K268
"NDC80, O14777",cross-linked residues,DSN1,K300 - K315
same,cross-linked residues,SPC24,K624 - K50
same,cross-linked residues,ZWINT,K271 - K141
"CENPC, Q03188",cross-linked residues,MIS12,K45 - K81
same,cross-linked residues,PMF1,K45 - K48
"ZWINT, O95229",cross-linked residues,NSL1,K196 - K262
"NSL1, Q96IY1",cross-linked residues,SPC25,K275 - K203
